Source: PubChem BioAssay
Inconclusive results are not listed. For some assays here: Measured potencies and affinities stand elsewhere. Calls of active or inactive are those of the source. Unless noted, no rule for the calls is given here.

Key:
[1] = polyglutamine-triggered caspase-3 activation inhibitors, cell-based (AID 1583); conditions: polyglutamine-induced caspase-3 activation, cell assay; stronger effect = higher value;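 tested at 10 µM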
[2] = suppressors of polyQ aggregation in yeast, 75Q-TubU reporter (AID 1593); conditions: Yeast 75Q polyglutamine aggregation reporter
[3] = rescue of polyQ-huntingtin neuronal dysfunction in worms, whole organism, C. elegans mechanosensory neurons, N-terminal huntingtin (AID 1599); conditions: touch response, stronger effect = higher value
[4] = inhibitors of mitochondrial cytochrome c release, biochemical, purified mitochondria (AID 1603); conditions: stronger effect = lower value;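 also: mouse liver mitochondria challenged with calcium chloride; signal normalized to the plate average as 100%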
[5] = inhibitors of polyQ protein aggregation (AID 1604); conditions: polyglutamine-induced protein aggregation inhibition assay; stronger effect = higher value; tested at 2.5 µM
[6] = enhancers of glutamate uptake in motor neurons, MN-1 cell line (AID 1612); conditions: MN-1 motor neuron cells, stronger effect = higher value;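 also: tested at 1 µM final; 0% = mean of DMSO vehicle wells on each plate; positive means more glutamate uptake than control and negative means less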
[7] = reducers of polyQ inclusions in PC12 cells, cell-based, NGF-treated PC12, GFPQ80 (AID 1614); conditions: PC12 NGF-treated GFP-polyQ80 inclusion reduction;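 also: lower means fewer inclusions and 0 means no inclusions at all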
[8] = suppressors of polyglutamine aggregation in yeast, 75Q-TubH (AID 1616); conditions: S. cerevisiae 75Q-TubH polyglutamine aggregation suppression; stronger effect = higher value
[9] = target: 6-phosphogluconate dehydrogenase, decarboxylating (Homo sapiens) (UniProt P52209); assay: 6PGD enzyme inhibitors, primary screen, biochemical, human, recombinant enzyme, NADPH absorbance (AID 1159550;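 active = at least 20% inhibition of 6-phosphogluconate dehydrogenase activity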); conditions: recombinant 6PGD, NADPH absorbance 341 nm; at 10 µM; stronger effect = higher value
[10] = target: Mitogen-activated protein kinase 7 (Homo sapiens) (UniProt Q13164); assay: ERK5 transactivation activators in reporter cells, primary screen, cell-based, HTS (AID 1508626;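 active = luciferase signal above three times the same-plate solvent-only control wells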;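 also: luciferase driven by Gal4-ERK5 fusion binding five Gal4 sites before minimal TATA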); conditions: HeLa Gal4-ERK5 transactivation, 18 h, at 5 µM, stronger effect = higher value
[11] = liver-stage malaria parasite growth inhibition, primary screen, cell-based, HepG2, luciferase luminescence, HepG2 viability (AID 624349; in the data active = parasite load remaining mostly below about 12%, no sharp cut-off; inactive = mostly above about 10%;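 also: 100% = mean of DMSO negative control wells on the same plate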); conditions: P. berghei liver stage in HepG2, luciferase luminescence, concentration not given here; parasite load remaining: stronger effect = lower value; viability: measured here: HepG2 viability without parasites
[12] = target: Calcium-dependent protein kinase 1 (Plasmodium falciparum (isolate 3D7)) (UniProt P62344); assay: PfCDPK1 kinase inhibitors, biochemical, TCAMS library (AID 1159585; cut-off not given, nearly all actives have IC50 up to about 0.98 µM;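 also: inhibitors leave more ATP so luminescence rises with inhibition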); conditions: recombinant PfCDPK1, Kinase-Glo ATP depletion luminescence
[13] = target: Plasmodium falciparum protein kinase 6 (PK6, PF3D7_1337100) (UniProt Q8IDW1); assay: PfPK6 kinase inhibitors, biochemical, TCAMS library (AID 1159586); conditions: recombinant PfPK6, Kinase-Glo ATP depletion luminescence
[14] = target: Protein kinase 7 (PK7), Plasmodium falciparum 3D7 (PF3D7_0213400) (UniProt Q7YTF7); assay: inhibition of Plasmodium PK7 catalytic activity – biochemical, TCAMS antimalarial set, Kinase-Glo luminescence (AID 1159587); conditions: recombinant PfPK7, Kinase-Glo ATP depletion luminescence
[15] = target: Calcium-dependent protein kinase 4 (Plasmodium falciparum (isolate 3D7)) (UniProt Q8IBS5); assay: PfCDPK4 kinase inhibitors, biochemical, TCAMS library (AID 1159588; cut-off not given, nearly all actives have IC50 up to about 0.91 µM); conditions: recombinant PfCDPK4, Kinase-Glo ATP depletion luminescence
[16] = target: ATP-dependent translocase ABCB1 (Homo sapiens) (UniProt P08183); assay: MDR1 (ABCB1) efflux transporter inhibition, cell-based (AID 377; in the data active = fluorescence slope change above about 50%); conditions: MDR1-expressing cells, fluorescent substrate accumulation slope; stronger effect = higher value; concentration not given here
[17] = hESC survival regulators, cell-based (AID 493140); conditions: human embryonic stem cell survival screen; stronger effect = higher value;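 also: cells exposed to compounds for four days before counting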

Chain of Calcium-dependent protein kinase 4 (Plasmodium falciparum (isolate 3D7)) (Q8IBS5 whole entry, looked up): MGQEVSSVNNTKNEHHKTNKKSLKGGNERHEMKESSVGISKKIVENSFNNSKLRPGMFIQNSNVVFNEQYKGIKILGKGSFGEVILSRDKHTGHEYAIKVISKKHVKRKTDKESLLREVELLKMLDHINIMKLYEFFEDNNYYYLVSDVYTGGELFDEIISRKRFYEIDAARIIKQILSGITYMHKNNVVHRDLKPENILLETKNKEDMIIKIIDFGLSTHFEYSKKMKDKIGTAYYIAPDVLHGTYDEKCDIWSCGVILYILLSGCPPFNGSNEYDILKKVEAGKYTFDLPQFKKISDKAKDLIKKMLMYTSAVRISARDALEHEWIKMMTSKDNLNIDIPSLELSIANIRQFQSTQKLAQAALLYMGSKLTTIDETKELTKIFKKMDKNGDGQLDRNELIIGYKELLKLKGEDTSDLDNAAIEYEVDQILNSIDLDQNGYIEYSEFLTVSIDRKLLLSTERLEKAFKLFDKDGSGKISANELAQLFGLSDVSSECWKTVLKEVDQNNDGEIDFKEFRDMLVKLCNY
Chain of Mitogen-activated protein kinase 7 (Homo sapiens) (Q13164 whole entry, looked up, the tested form may be a part): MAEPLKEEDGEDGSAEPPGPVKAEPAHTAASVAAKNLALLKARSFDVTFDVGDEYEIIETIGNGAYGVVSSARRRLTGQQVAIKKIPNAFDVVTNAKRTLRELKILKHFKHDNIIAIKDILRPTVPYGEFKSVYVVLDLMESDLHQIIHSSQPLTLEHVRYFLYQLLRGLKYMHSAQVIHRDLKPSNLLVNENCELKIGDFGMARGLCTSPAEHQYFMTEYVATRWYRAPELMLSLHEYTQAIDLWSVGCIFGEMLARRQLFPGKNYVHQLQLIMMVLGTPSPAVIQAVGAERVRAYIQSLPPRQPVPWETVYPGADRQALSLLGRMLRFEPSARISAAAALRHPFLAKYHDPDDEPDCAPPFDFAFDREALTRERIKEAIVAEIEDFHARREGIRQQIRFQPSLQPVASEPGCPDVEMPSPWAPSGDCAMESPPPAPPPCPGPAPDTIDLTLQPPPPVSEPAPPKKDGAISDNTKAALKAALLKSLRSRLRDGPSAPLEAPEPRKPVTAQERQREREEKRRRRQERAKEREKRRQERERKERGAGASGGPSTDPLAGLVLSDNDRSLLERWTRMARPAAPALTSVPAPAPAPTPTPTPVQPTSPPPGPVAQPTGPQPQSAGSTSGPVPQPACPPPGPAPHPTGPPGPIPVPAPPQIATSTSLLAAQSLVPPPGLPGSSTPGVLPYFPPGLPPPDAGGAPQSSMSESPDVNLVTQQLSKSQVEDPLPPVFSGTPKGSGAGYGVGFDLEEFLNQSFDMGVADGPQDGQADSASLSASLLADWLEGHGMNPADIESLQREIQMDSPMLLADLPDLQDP
Chain of Protein kinase 7 (PK7), Plasmodium falciparum 3D7 (PF3D7_0213400) (Q7YTF7 1-343): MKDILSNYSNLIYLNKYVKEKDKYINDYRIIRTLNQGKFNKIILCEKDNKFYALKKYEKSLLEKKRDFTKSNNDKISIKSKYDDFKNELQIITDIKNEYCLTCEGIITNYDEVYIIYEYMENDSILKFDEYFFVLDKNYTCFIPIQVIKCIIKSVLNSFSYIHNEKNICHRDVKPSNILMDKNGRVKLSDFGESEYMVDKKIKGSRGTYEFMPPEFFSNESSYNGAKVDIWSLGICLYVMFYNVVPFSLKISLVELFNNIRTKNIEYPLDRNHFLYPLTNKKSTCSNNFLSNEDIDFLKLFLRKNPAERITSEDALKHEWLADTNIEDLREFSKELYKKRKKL
Chain of 6-phosphogluconate dehydrogenase, decarboxylating (Homo sapiens) (P52209 whole entry, looked up, the tested form may be a part): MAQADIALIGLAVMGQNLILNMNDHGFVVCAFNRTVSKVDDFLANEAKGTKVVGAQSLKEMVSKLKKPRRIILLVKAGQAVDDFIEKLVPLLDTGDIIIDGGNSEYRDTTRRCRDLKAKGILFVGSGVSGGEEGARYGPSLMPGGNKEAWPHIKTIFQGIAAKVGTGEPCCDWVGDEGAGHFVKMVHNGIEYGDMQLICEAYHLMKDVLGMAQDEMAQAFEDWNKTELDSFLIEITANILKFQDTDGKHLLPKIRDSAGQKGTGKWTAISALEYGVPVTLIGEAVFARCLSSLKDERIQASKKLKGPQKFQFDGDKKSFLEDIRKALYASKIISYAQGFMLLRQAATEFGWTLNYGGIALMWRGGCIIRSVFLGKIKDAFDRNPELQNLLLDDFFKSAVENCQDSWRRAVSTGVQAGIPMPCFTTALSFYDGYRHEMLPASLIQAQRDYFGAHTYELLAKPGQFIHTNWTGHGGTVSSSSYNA
Chain of Calcium-dependent protein kinase 1 (Plasmodium falciparum (isolate 3D7)) (P62344 whole entry, looked up): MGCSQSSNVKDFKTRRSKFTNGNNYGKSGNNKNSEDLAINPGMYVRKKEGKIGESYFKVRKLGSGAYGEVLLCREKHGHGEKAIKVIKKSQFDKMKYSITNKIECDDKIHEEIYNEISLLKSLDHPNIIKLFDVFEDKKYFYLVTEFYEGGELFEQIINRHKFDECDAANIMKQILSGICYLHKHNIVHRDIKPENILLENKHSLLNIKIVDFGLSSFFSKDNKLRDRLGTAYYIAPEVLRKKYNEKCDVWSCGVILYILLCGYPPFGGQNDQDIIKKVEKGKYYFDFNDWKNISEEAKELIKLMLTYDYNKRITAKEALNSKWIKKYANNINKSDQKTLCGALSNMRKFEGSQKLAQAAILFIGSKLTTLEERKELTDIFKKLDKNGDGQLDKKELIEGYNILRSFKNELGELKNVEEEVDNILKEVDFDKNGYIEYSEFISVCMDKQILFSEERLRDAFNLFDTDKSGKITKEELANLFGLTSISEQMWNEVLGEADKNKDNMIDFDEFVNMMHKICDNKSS
Chain of Plasmodium falciparum protein kinase 6 (PK6, PF3D7_1337100) (Q8IDW1 1-305): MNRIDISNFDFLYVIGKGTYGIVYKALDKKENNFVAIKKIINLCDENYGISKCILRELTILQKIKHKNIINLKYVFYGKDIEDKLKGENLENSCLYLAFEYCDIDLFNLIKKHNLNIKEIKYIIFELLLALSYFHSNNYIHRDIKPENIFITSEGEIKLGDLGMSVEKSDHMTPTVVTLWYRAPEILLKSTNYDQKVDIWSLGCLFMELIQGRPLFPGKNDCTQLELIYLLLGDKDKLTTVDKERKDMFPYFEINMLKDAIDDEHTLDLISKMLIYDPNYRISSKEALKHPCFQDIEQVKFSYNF
Chain of ATP-dependent translocase ABCB1 (Homo sapiens) (P08183 whole entry, looked up): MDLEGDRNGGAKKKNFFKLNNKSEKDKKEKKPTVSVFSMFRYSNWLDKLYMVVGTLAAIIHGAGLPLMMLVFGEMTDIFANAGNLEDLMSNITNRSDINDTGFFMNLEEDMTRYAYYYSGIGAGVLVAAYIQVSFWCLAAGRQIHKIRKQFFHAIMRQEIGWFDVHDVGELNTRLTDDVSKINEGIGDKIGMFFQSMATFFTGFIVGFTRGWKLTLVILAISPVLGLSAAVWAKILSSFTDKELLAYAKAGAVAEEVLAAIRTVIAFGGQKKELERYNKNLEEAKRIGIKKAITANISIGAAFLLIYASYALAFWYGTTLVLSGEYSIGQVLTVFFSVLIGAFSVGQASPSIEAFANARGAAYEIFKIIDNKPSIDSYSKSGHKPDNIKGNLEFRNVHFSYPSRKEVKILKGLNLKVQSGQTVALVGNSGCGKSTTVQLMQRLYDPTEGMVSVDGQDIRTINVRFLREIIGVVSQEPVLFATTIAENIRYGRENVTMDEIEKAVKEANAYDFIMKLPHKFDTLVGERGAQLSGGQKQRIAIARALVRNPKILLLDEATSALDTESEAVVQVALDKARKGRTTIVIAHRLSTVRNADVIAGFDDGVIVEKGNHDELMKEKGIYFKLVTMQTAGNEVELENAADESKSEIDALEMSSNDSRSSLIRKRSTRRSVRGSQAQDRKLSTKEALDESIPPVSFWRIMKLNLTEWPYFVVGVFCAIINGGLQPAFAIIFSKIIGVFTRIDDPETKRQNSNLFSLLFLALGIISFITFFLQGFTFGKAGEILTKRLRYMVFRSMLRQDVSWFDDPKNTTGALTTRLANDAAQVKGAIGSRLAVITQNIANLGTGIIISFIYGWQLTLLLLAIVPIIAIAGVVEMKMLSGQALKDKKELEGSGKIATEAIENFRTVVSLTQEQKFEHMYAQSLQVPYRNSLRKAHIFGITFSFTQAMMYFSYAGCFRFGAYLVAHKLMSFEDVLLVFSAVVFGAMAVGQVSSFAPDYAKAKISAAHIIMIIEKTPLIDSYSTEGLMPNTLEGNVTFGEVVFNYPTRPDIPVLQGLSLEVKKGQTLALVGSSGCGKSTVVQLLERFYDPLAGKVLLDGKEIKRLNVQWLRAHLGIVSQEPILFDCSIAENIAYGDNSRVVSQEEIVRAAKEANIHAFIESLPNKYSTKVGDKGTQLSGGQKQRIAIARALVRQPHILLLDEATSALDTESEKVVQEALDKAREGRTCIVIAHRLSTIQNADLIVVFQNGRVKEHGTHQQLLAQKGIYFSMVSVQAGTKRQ

COC(=O)[C@H]1[C@H]2C[C@H]3c4[nH]c5cc(OC)ccc5c4CCN3C[C@H]2C[C@@H](OC(=O)c2cc(OC)c(OC)c(OC)c2)[C@@H]1OC
inhibition [1]: -6.47%
score [2]: 1.04
rescue above control [3]: -3.75
cytochrome c release ratio [4]: 1.13
inhibition of aggregation [5]: 26.7%
glutamate uptake change [6]: 8.81%
inclusion score [7]: 2.5
aggregation suppression score [8]: 0.976
inhibition [9]: 0.174% (inactive)
luciferase signal [10]: 92 AU (inactive)

COc1c(-c2ccccc2)oc2c(ccc3occc32)c1=O
inhibition [9]: -3.15% (inactive)
luciferase signal [10]: 36 AU (inactive)

O=C(O)/C=C(/CC(=O)O)C(=O)O
inhibition [9]: 8.82% (inactive)
luciferase signal [10]: 60 AU (inactive)

CC(=O)N[C@@H](CCC(=O)O)C(=O)O
inhibition [1]: 24.8%
score [2]: 1.29
rescue above control [3]: 9.63
cytochrome c release ratio [4]: 1.22
inhibition of aggregation [5]: 74.1%
glutamate uptake change [6]: -6.23%
inclusion score [7]: 2
aggregation suppression score [8]: 1.35
parasite load remaining [11]: 196% (inactive)
viability [11]: 71.4%
inhibition [9]: 13.8% (inactive)

O/N=C1\CCc2cc(-c3cc(-c4ccc(OC5CCNCC5)cc4)oc3-c3ccncc3)ccc21
outcome [12]: inactive
outcome [13]: inactive
outcome [14]: inactive
outcome [15]: inactive

CCC[C@@H]([C@H](CC(C)C)C(=O)N[C@@H](CCCCNC(=O)OCc1ccccc1)C(=O)Nc1ncccn1)N(O)C=O
outcome [12]: inactive
outcome [13]: inactive
outcome [14]: inactive
outcome [15]: inactive

Nc1ccc(-c2nc3cc(C4=N[C@@H]5CCCC[C@@H]5N4)ccc3o2)cc1[N+](=O)[O-]
outcome [12]: inactive
outcome [13]: inactive
outcome [14]: inactive
outcome [15]: inactive

COc1ccc(Nc2nc(N/N=C/c3cc(Br)ccc3O)nc(Nc3ccc([N+](=O)[O-])cc3)n2)cc1
outcome [12]: inactive
outcome [13]: inactive
outcome [14]: inactive
outcome [15]: inactive

CNC1C(O)C(OC2C(N)CC(N)C(OC3OC(CN)=CCC3N)C2O)OCC1(C)O (stereo not given)
fluorescence slope change [16]: 28.9% (inactive)
survival [17]: 9.33 (inactive)
parasite load remaining [11]: 81.3% (inactive)
viability [11]: 80.5%
inhibition [9]: 0.544% (inactive)

CCCC[C@H](C(=O)NCc1ccccc1C(F)(F)F)N1C(=O)CCC1C(=O)Nc1ccc([N+](=O)[O-])cc1 (stereo not given in full)
outcome [12]: inactive
outcome [13]: inactive
outcome [14]: inactive
outcome [15]: inactive
